# From PubChem BioAssay (NCI)
# The panel holds about 79,000 compounds, 15% with a hit somewhere; the sample as a whole holds those more often. Unmarked numbers belong to inactive results. Calls of active or inactive are those of the source. Rule as the data show it: active = growth inhibition above about 70%; inactive = the rest.
# Columns and labels:
# [1] = NCI Yeast Anticancer Drug Screen. Data for the rad52 strain (AID 147);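 also: 0% = growth of vehicle-treated control cultures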; conditions: S. cerevisiae rad52 mutant growth inhibition, active compounds read high
# In short: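 Vehicle-treated cultures served as the reference for growth inhibition of compound-exposed yeast bearing a DNA repair mutation.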
# [2] = NCI Yeast Anticancer Drug Screen. Data for the wt1 strain (AID 149);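 also: 0% = growth of vehicle-treated wt1 cultures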; conditions: S. cerevisiae wt1 strain (SPY 50644) growth inhibition, active compounds read high
# In short: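 Growth inhibition read against vehicle controls after compound exposure of the wt1 yeast strain.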
# [3] = NCI Yeast Anticancer Drug Screen. Data for the rad50EPP+ strain (AID 151);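 also: 0% = growth of vehicle-treated control cultures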; conditions: S. cerevisiae rad50 mutant strain, active compounds read high
# In short: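 In this screen, rad50EPP+ yeast were exposed to compounds. Growth inhibition was scored against vehicle-treated controls.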
# [4] = NCI Yeast Anticancer Drug Screen. Data for the mgt1 strain (AID 153); conditions: S. cerevisiae mgt1 mutant growth inhibition, active compounds read high
# In short: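 mgt1 strain exposed; growth vs vehicle control recorded as inhibition.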
# [5] = NCI Yeast Anticancer Drug Screen. Data for the rad50 strain (AID 155);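 also: 0% = growth of vehicle-only cultures of the same strain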; conditions: S. cerevisiae rad50 strain growth inhibition, active compounds read high
# In short: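 Readout: growth inhibition relative to vehicle-treated cultures. Compound exposure was carried out in a genetically defined yeast strain deficient in DNA damage repair.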
# [6] = NCI Yeast Anticancer Drug Screen. Data for the mec2-1 strain (AID 157); conditions: S. cerevisiae mec2-1 strain, active compounds read high
# In short: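 Vehicle-treated cultures served as reference for growth inhibition of compound-exposed mec2-1 yeast.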
# [7] = NCI Yeast Anticancer Drug Screen. Data for the rad14 strain (AID 159);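 also: 0% = growth of vehicle-treated control cultures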; conditions: S. cerevisiae rad14 strain growth inhibition, active compounds read high
# In short: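 Growth inhibition vs vehicle controls; genetically altered yeast strain (DNA damage repair defect) treated with test compounds.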
# [8] = NCI Yeast Anticancer Drug Screen. Data for the sgs1 mgt1 strain (AID 161);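 also: 0% = growth of cultures given vehicle only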; conditions: S. cerevisiae sgs1 mgt1 strain, active compounds read high
# In short: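 Read-out: growth inhibition vs vehicle controls. Cells: mutant yeast strain deficient in DNA damage repair.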
# [9] = NCI Yeast Anticancer Drug Screen. Data for the CLN2oe strain (AID 163);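 also: 0% = growth of vehicle-only control cultures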; conditions: S. cerevisiae CLN2oe strain, active compounds read high
# In short: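 Inhibition relative to vehicle-treated yeast is reported. Cells: strain with genetic alteration in cell-cycle control, grown with compound.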
# [10] = NCI Yeast Anticancer Drug Screen. Data for the cln2 rad14 strain (AID 165);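 also: 0% = growth equal to vehicle treated cultures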; conditions: S. cerevisiae cln2 rad14 strain, active compounds read high
# In short: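 Each compound was tested on cln2 rad14 yeast. Inhibition of growth was calculated against vehicle-exposed controls.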
# [11] = NCI Yeast Anticancer Drug Screen. Data for the bub3 strain (AID 167); conditions: S. cerevisiae bub3 mutant strain, active compounds read high
# In short: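 Readout: yeast growth inhibition, expressed relative to vehicle-only wells. The test organism is a mutant strain from a panel with lesions in DNA repair or checkpoint genes.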
# [12] = NCI Yeast Anticancer Drug Screen. Data for the wt2 strain (AID 169);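 also: 0% = growth of vehicle-treated yeast cultures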; conditions: S. cerevisiae wt2 strain growth inhibition, active compounds read high
# In short: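 Inhibition of yeast growth was determined after compound treatment, normalised to controls receiving only vehicle.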
# [13] = NCI Yeast Anticancer Drug Screen. Data for the mlh1 strain (AID 171);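 also: 0% = growth of vehicle-treated control cultures of the same strain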; conditions: S. cerevisiae mlh1 strain growth inhibition, active compounds read high
# In short: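 Vehicle-normalised growth inhibition of a repair- or checkpoint-altered yeast strain following compound treatment.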
# [14] = NCI Yeast Anticancer Drug Screen. Data for the sgs1 strain (AID 173);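 also: 0% = growth of vehicle-only control cultures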; conditions: S. cerevisiae sgs1 mutant, active compounds read high
# In short: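 Screen format: yeast with repair or checkpoint alterations, compound exposure, growth read relative to vehicle.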
# [15] = NCI Yeast Anticancer Drug Screen. Data for the mlh1 rad18 strain (AID 175); conditions: S. cerevisiae mlh1 rad18 strain growth inhibition, active compounds read high
# In short: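 Vehicle-treated cultures served as the reference for growth inhibition in a yeast strain carrying DNA damage repair alterations exposed to each compound.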
# [16] = NCI Yeast Anticancer Drug Screen. Data for the rad18 strain (AID 177); conditions: S. cerevisiae rad18 mutant growth inhibition, active compounds read high
# In short: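 Test articles were incubated with altered yeast defective in DNA damage repair. Results are given as inhibition of growth versus vehicle.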
# [17] = at 5.0 µM (retest, dose inferred, filed as 0.5)
# [18] = at 50.0 µM (retest, dose inferred, filed as 5.0)
smiles,measurement,setting,value
CCNc1nnc(CSc2nc(-c3ccccc3)c(-c3ccccc3)[nH]2)s1,growth inhibition,[1]; at 1.2 µM,-6%
same,growth inhibition,[1]; at 3.7 µM,14%
same,growth inhibition,[1]; at 11.0 µM,-1%
same,growth inhibition,[1]; at 33.0 µM,86% (active)
same,growth inhibition,[1]; at 100.0 µM,80% (active)
same,growth inhibition,[2]; at 1.2 µM,-4%
same,growth inhibition,[2]; at 3.7 µM,-9%
same,growth inhibition,[2]; at 11.0 µM,-19%
same,growth inhibition,[2]; at 33.0 µM,81% (active)
same,growth inhibition,[2]; at 100.0 µM,77% (active)
same,growth inhibition,[3]; at 1.2 µM,9%
same,growth inhibition,[3]; at 3.7 µM,13%
same,growth inhibition,[3]; at 11.0 µM,12%
same,growth inhibition,[3]; at 33.0 µM,4%
same,growth inhibition,[3]; at 100.0 µM,5%
same,growth inhibition,[4]; at 1.2 µM,-9%
same,growth inhibition,[4]; at 3.7 µM,-11%
same,growth inhibition,[4]; at 11.0 µM,-18%
same,growth inhibition,[4]; at 33.0 µM,87% (active)
same,growth inhibition,[4]; at 100.0 µM,73% (active)
same,growth inhibition,[5]; at 1.2 µM,-3%
same,growth inhibition,[5]; at 3.7 µM,-15%
same,growth inhibition,[5]; [17],7%
same,growth inhibition,[5]; at 11.0 µM,-13%
same,growth inhibition,[5]; at 33.0 µM,77% (active)
same,growth inhibition,[5]; [18],94% (active)
same,growth inhibition,[5]; at 50.0 µM,79.3% (active)
same,growth inhibition,[5]; at 100.0 µM,76% (active)
same,growth inhibition,[6]; at 1.2 µM,8%
same,growth inhibition,[6]; at 3.7 µM,0%
same,growth inhibition,[6]; [17],-8%
same,growth inhibition,[6]; at 11.0 µM,-8%
same,growth inhibition,[6]; at 33.0 µM,73% (active)
same,growth inhibition,[6]; [18],93% (active)
same,growth inhibition,[6]; at 50.0 µM,66%
same,growth inhibition,[6]; at 100.0 µM,77% (active)
same,growth inhibition,[7]; at 1.2 µM,-10%
same,growth inhibition,[7]; at 3.7 µM,-4%
same,growth inhibition,[7]; at 11.0 µM,-51%
same,growth inhibition,[7]; at 33.0 µM,58%
same,growth inhibition,[7]; at 100.0 µM,55%
same,growth inhibition,[8]; [17],7%
same,growth inhibition,[8]; [18],97% (active)
same,growth inhibition,[8]; at 50.0 µM,64.8%
same,growth inhibition,[9]; at 1.2 µM,5%
same,growth inhibition,[9]; at 3.7 µM,-7%
same,growth inhibition,[9]; at 11.0 µM,5%
same,growth inhibition,[9]; at 33.0 µM,85% (active)
same,growth inhibition,[9]; at 100.0 µM,76% (active)
same,growth inhibition,[10]; [17],4%
same,growth inhibition,[10]; [18],97% (active)
same,growth inhibition,[10]; at 50.0 µM,75% (active)
same,growth inhibition,[11]; at 1.2 µM,-10%
same,growth inhibition,[11]; at 3.7 µM,-29%
same,growth inhibition,[11]; [17],36%
same,growth inhibition,[11]; at 11.0 µM,-23%
same,growth inhibition,[11]; at 33.0 µM,87% (active)
same,growth inhibition,[11]; [18],97% (active)
same,growth inhibition,[11]; at 50.0 µM,85.2% (active)
same,growth inhibition,[11]; at 100.0 µM,82% (active)
same,growth inhibition,[12]; at 1.2 µM,-3%
same,growth inhibition,[12]; at 3.7 µM,-9%
same,growth inhibition,[12]; at 11.0 µM,-37%
same,growth inhibition,[12]; at 33.0 µM,92% (active)
same,growth inhibition,[12]; at 100.0 µM,83% (active)
same,growth inhibition,[13]; at 1.2 µM,3%
same,growth inhibition,[13]; at 3.7 µM,5%
same,growth inhibition,[13]; at 11.0 µM,0%
same,growth inhibition,[13]; at 33.0 µM,81% (active)
same,growth inhibition,[13]; at 100.0 µM,66%
same,growth inhibition,[14]; at 1.2 µM,23%
same,growth inhibition,[14]; at 3.7 µM,18%
same,growth inhibition,[14]; at 11.0 µM,18%
same,growth inhibition,[14]; at 33.0 µM,71% (active)
same,growth inhibition,[14]; at 100.0 µM,80% (active)
same,growth inhibition,[15]; [17],-1%
same,growth inhibition,[15]; [18],93% (active)
same,growth inhibition,[15]; at 50.0 µM,86.3% (active)
same,growth inhibition,[16]; at 1.2 µM,12%
same,growth inhibition,[16]; at 3.7 µM,16%
same,growth inhibition,[16]; at 11.0 µM,13%
same,growth inhibition,[16]; at 33.0 µM,89% (active)
same,growth inhibition,[16]; at 100.0 µM,79% (active)
O=[N+]([O-])c1ccc2c(c1)C(N1CCN(CCO)CC1)Cc1ccc(F)cc1S2 (stereo unspecified),growth inhibition,[1]; at 1.2 µM,-2%
same,growth inhibition,[1]; at 3.7 µM,-2%
same,growth inhibition,[1]; at 11.0 µM,-3%
same,growth inhibition,[1]; at 33.0 µM,-2%
same,growth inhibition,[1]; at 100.0 µM,18%
same,growth inhibition,[2]; at 1.2 µM,-2%
same,growth inhibition,[2]; at 3.7 µM,-3%
same,growth inhibition,[2]; at 11.0 µM,-3%
same,growth inhibition,[2]; at 33.0 µM,-3%
same,growth inhibition,[2]; at 100.0 µM,15%
same,growth inhibition,[3]; at 1.2 µM,-2%
same,growth inhibition,[3]; at 3.7 µM,-1%
same,growth inhibition,[3]; at 11.0 µM,-1%
same,growth inhibition,[3]; at 33.0 µM,-1%
same,growth inhibition,[3]; at 100.0 µM,1%
same,growth inhibition,[4]; at 1.2 µM,-1%
same,growth inhibition,[4]; at 3.7 µM,-3%
same,growth inhibition,[4]; at 11.0 µM,-5%
same,growth inhibition,[4]; at 33.0 µM,-4%
same,growth inhibition,[4]; at 100.0 µM,34%
same,growth inhibition,[5]; at 1.2 µM,1%
same,growth inhibition,[5]; at 3.7 µM,1%
same,growth inhibition,[5]; [17],3%
same,growth inhibition,[5]; at 11.0 µM,1%
same,growth inhibition,[5]; at 33.0 µM,2%
same,growth inhibition,[5]; [18],71% (active)
same,growth inhibition,[5]; at 50.0 µM,44.2%
same,growth inhibition,[5]; at 100.0 µM,62%
same,growth inhibition,[6]; at 1.2 µM,-8%
same,growth inhibition,[6]; at 3.7 µM,-2%
same,growth inhibition,[6]; [17],0%
same,growth inhibition,[6]; at 11.0 µM,-4%
same,growth inhibition,[6]; at 33.0 µM,-4%
same,growth inhibition,[6]; [18],48%
same,growth inhibition,[6]; at 50.0 µM,-3.7%
same,growth inhibition,[6]; at 100.0 µM,8%
same,growth inhibition,[7]; at 1.2 µM,-2%
same,growth inhibition,[7]; at 3.7 µM,-1%
same,growth inhibition,[7]; at 11.0 µM,1%
same,growth inhibition,[7]; at 33.0 µM,15%
same,growth inhibition,[7]; at 100.0 µM,93% (active)
same,growth inhibition,[8]; [17],13%
same,growth inhibition,[8]; [18],90% (active)
same,growth inhibition,[8]; at 50.0 µM,72.8% (active)
same,growth inhibition,[9]; at 1.2 µM,-6%
same,growth inhibition,[9]; at 3.7 µM,-5%
same,growth inhibition,[9]; at 11.0 µM,0%
same,growth inhibition,[9]; at 33.0 µM,1%
same,growth inhibition,[9]; at 100.0 µM,20%
same,growth inhibition,[10]; [17],2%
same,growth inhibition,[10]; [18],43%
same,growth inhibition,[10]; at 50.0 µM,78.6% (active)
same,growth inhibition,[11]; at 1.2 µM,-1%
same,growth inhibition,[11]; at 3.7 µM,-4%
same,growth inhibition,[11]; [17],-2%
same,growth inhibition,[11]; at 11.0 µM,0%
same,growth inhibition,[11]; at 33.0 µM,-5%
same,growth inhibition,[11]; [18],79% (active)
same,growth inhibition,[11]; at 50.0 µM,-1.1%
same,growth inhibition,[11]; at 100.0 µM,24%
same,growth inhibition,[12]; at 1.2 µM,-2%
same,growth inhibition,[12]; at 3.7 µM,-3%
same,growth inhibition,[12]; at 11.0 µM,-3%
same,growth inhibition,[12]; at 33.0 µM,-3%
same,growth inhibition,[12]; at 100.0 µM,36%
same,growth inhibition,[13]; at 1.2 µM,-3%
same,growth inhibition,[13]; at 3.7 µM,-3%
same,growth inhibition,[13]; at 11.0 µM,-2%
same,growth inhibition,[13]; at 33.0 µM,-3%
same,growth inhibition,[13]; at 100.0 µM,35%
same,growth inhibition,[14]; at 1.2 µM,-1%
same,growth inhibition,[14]; at 3.7 µM,-1%
same,growth inhibition,[14]; at 11.0 µM,-2%
same,growth inhibition,[14]; at 33.0 µM,0%
same,growth inhibition,[14]; at 100.0 µM,80% (active)
same,growth inhibition,[15]; [17],0%
same,growth inhibition,[15]; [18],-13%
same,growth inhibition,[15]; at 50.0 µM,44.4%
same,growth inhibition,[16]; at 1.2 µM,-3%
same,growth inhibition,[16]; at 3.7 µM,-5%
same,growth inhibition,[16]; at 11.0 µM,-3%
same,growth inhibition,[16]; at 33.0 µM,0%
same,growth inhibition,[16]; at 100.0 µM,64%
